Data on 60 compounds can be found in PubChem BioAssay AID1851 (National Center for Advancing Translational Sciences (NCATS), 2009).

The campaign covered roughly 16,000 compounds. About 5,800 (36%) were called active. About 23% were inconclusive and are not listed. Calls follow the shape of the dose curve; as a rule, active = well fitted curve in the direction sought with a large enough effect; inconclusive = small, poorly fitted or top-dose-only effect, or effect the other way; inactive = no such curve, though single readings can be large or run the other way. The list shows a part of the results.
% is scaled to controls: 0 for no effect and ±100 for the full control effect.

This test deals with Cytochrome P450 2C19 (Homo sapiens) (UniProt P33261). Nature of the test: Cytochrome panel assay with activity outcomes. The note with it: recombinant CYP, pro-luciferin dealkylation, luminescence, p450-cyp2c19; series mostly up to 57.1 µM; activity, negative = inhibition: at the top concentration.
Cytochrome P450 2C19 (Homo sapiens), sequence (P33261 whole entry, looked up): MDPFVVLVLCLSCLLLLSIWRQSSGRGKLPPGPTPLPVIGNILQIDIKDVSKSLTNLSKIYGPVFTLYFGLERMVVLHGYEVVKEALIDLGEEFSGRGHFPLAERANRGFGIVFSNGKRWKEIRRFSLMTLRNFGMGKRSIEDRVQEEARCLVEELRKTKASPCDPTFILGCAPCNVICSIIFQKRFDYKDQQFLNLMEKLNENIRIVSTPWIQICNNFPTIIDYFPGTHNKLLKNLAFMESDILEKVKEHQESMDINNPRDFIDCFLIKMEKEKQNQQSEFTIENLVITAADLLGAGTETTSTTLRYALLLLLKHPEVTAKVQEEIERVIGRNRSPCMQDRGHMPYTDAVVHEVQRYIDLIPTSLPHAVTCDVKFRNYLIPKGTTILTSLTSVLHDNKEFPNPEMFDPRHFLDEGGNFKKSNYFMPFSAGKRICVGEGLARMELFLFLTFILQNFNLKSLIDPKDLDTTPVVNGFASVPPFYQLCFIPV
The AC50 is the concentration at which the activity in the assay is half-maximal. As to `O=C1OCCC1Sc1nnnn1-c1ccccc1` (stereo not given), the AC50 is 22.4 µM (active).

Consider `O=C(NCCc1ccc(Cl)cc1)c1ncn[nH]1`, for which the “activity, negative = inhibition” value is -101% (inactive).

Take `Cc1ccc(C(=O)C2=C(O)C(=O)N(CCCn3ccnc3)C2c2ccc(OC(C)C)cc2)o1` (stereo not given): the AC50 is 14.1 µM (active).

In the case of `Cc1nccn1C[C@@H]1CCc2c(c3ccccc3n2C)C1=O`, the activity, negative = inhibition is -18.2% [at 25.6 µM] (inactive).

As for `CC(=O)NCCNc1ncnc2ccc(-c3ccc(C(=O)N(C)C)cc3)cc12`, the “activity, negative = inhibition” value was -6.63% (inactive).

For the compound `CC(=O)c1[nH]c(C)c(C(C)=O)c1C`, the “activity, negative = inhibition” value was -10.7% (inactive).

`Cc1c(C(=O)NC2CCCc3ccccc32)oc2ccc(S(=O)(=O)N3CCOCC3)cc12` (stereo not given): the AC50 was 11.2 µM (active).

Take `O=C(Oc1ccccc1)N1CCC[C@@]2(CCN(c3ncccn3)C2)C1`: the AC50 is 2.51 µM (active).

`O=C(c1ccc(F)cc1)C1CCN(CCn2c(=S)[nH]c3ccccc3c2=O)CC1`: the “activity, negative = inhibition” value is 9.05% (inactive).

`CC(O)(CS(=O)(=O)Cc1ccccc1Cl)C(=O)Nc1cccc(C(F)(F)F)c1` (stereo not given): the AC50 was 2.82 µM (active).

For `Cc1ccc(C2=NN(S(C)(=O)=O)C(c3cccs3)C2)cc1` (stereo not given), the AC50 is 0.447 µM (active).

On to `CC(=O)OC[C@@H]1O[C@H](C/C=N\O[C@@H]2O[C@H](COC(C)=O)[C@@H](OC(C)=O)[C@H](OC(C)=O)[C@H]2OC(C)=O)C=C[C@@H]1OC(C)=O`, for which the activity, negative = inhibition was 12.3% [at 11.4 µM] (inactive).

`CC(=O)OC[C@@H]1O[C@H](CCO/N=C\[C@@H](C)[C@H](OCc2ccccc2)C(C)C)C=C[C@@H]1OC(C)=O`: the “activity, negative = inhibition” value is -11.7% [at 11.4 µM] (inactive).

Consider `O=C(O)c1cccc(CN2CCCCC2)c1`, for which the activity, negative = inhibition is 9.75% [at 11.4 µM] (inactive).

On to `CCN(CC)c1ccc(/C=C/c2nc3ccccc3s2)cc1`, for which the concentration at half-maximal activity (AC50) was 2 µM (active).

For the compound `NC(=O)CCCC1=NS(=O)(=O)c2ccccc2N1`, the “activity, negative = inhibition” value was -11.7% (inactive).

On to `CC(=O)c1c(C)[nH]c(C(=O)COc2ccc(C#N)cc2)c1C`, for which the AC50 was 8.91 µM (active).

With `NC(N)=[N+]1CCc2ccccc2C1`, the “activity, negative = inhibition” value was 32% (inactive).

For `CC1=NNC(=S)NCCCN2CCN(CCCNC(=S)NN=C(C)C=NNC(=S)NCCCN3CCN(CCCNC(=S)NN=C1)CC3)CC2`, the “activity, negative = inhibition” value was 27% [at 11.4 µM] (inactive).

`COc1ccc(CNC(=O)Nc2cccs2)cc1OC`: the AC50 is 5.62 µM (active).

Regarding `Cn1cc(-c2nc3cnc(Oc4ccccc4)nc3n(CCC#N)c2=O)c2ccccc21`, the “activity, negative = inhibition” value was -14.4% (inactive).

`CN(C)Cc1ccccc1-c1nccc(N(C)C)n1`: the “activity, negative = inhibition” value was 3.03% (inactive).

Turning to `Cc1cc(C)nc(SCCc2cccc[n+]2C)n1`, the activity, negative = inhibition is 66.4% [at 11.4 µM] (inactive).

Take `CCOc1[nH]n(-c2ccc(Cl)cc2)c(=O)c1C=Nc1ccc(Cl)cc1`: the “activity, negative = inhibition” value was -3.5% (inactive).

`O=C(O)Cc1cc(I)c(Oc2ccc(O)c(I)c2)c(I)c1`: the activity, negative = inhibition was -1.1% [at 25.6 µM] (inactive).

Take `CCCCCC(=O)Nc1cccc(-c2nc3ncccc3o2)c1`: the AC50 was 14.1 µM (active).

Take `COc1ccc2[nH]cc(CCNc3ncncc3-c3ccccc3CN(C)C)c2c1`: the AC50 is 10 µM (active).

As for `N#Cc1cccc(-c2ccc3ncnc(NCc4ccccc4)c3c2)c1`, the “activity, negative = inhibition” value is -32.2% (inactive).

Regarding `CC(C)CN(CC(C)C)C1=N/C(=C\c2ccco2)C(=O)N1c1ccccc1`, the AC50 is 2.82 µM (active).

As for `O=[N+]([O-])c1ccc(CS(=O)Cc2ccccc2)cc1` (stereo not given), the AC50 is 1.26 µM (active).

With `COc1ccccc1CN1CCCC2(CCN(C(=O)c3cccn3C)CC2)C1`, the “activity, negative = inhibition” value is 2.62% (inactive).

For `O=C(c1cc(C(F)(F)F)cc(C(F)(F)F)c1)N1CCC2(CC1)CCN(c1ncccn1)CC2`, the “activity, negative = inhibition” value was -29.9% (inactive).

Consider `Cc1sc(NC(=O)C2CCCCC2)c(C#N)c1-c1ccccc1`, for which the AC50 was 2.82 µM (active).

For the compound `C/C(CCN1CCc2nc(-c3ccccc3)c(-c3ccccc3)cc2C1)=N\OC[C@@H](O)[C@@H]1O[C@@H]2OC(C)(C)O[C@@H]2[C@H]1O`, the “activity, negative = inhibition” value was 3.78% [at 11.4 µM] (inactive).

As to `N#C/C(=C\Nc1ccccn1)C(=O)C1CC1`, the “activity, negative = inhibition” value was -23.3% [at 11.4 µM] (inactive).

`O=S(=O)(c1ccccc1)N1CCC2(CC1)CN(Cc1nccs1)C2`: the “activity, negative = inhibition” value was -10.2% (inactive).

In the case of `COC(=O)c1scc(C)c1NC(=O)Cc1ccccc1`, the AC50 is 15.8 µM (active).

Turning to `COCCNC(=O)c1onc(CSc2ccc(Cl)cc2)c1C(=O)O`, the AC50 was 3.55 µM (active).

Consider `COc1ccc(NC(=O)N2CCCC3(CCN(C(=O)c4cccn4C)CC3)C2)cc1`, for which the “activity, negative = inhibition” value is -8.93% (inactive).

Regarding `O=c1c(-c2nc3ccccc3s2)cccn1Cc1ccccc1`, the AC50 is 2 µM (active).

As for `Cc1ccc(C(=O)O/N=C\c2ccc(N3CCCCC3)c([N+](=O)[O-])c2)cc1`, the AC50 was 1.58 µM (active).

For `NS(=O)(=O)c1ccc(NCc2cnc3ccccc3n2)cc1`, the activity, negative = inhibition is 20.6% [at 11.4 µM] (inactive).

On to `Cc1nc2ncnn2c(C)c1CCC(=O)NCCC1=CCCCC1`, for which the “activity, negative = inhibition” value is -16.8% (inactive).

With `Cc1ccc(N=Cc2cc(C)n(C3CCCC3)c2C)cc1`, the AC50 was 17.8 µM (active).

Consider `COc1ccc(Nc2ncc(C(=O)N3CCN(c4ccc(F)cc4)CC3)c3ccccc23)cc1`, for which the AC50 was 2.24 µM (active).

Consider `O=C(NNC(=S)Nc1ccccc1)C1CC1`, for which the “activity, negative = inhibition” value was -32.8% (inactive).

As for `CN1CCN(CCCNC(=O)C2CCN(c3nnc(-n4cccc4)s3)CC2)CC1`, the “activity, negative = inhibition” value is -20.2% (inactive).

As for `Cc1ccccc1CN1C2=NCCN2C(=O)C2=C1CCN(Cc1ccccc1)C2`, the activity, negative = inhibition was 10.2% [at 11.4 µM] (inactive).

On to `C=CCCCCCCCCC(=O)Nc1c[nH]c(=O)[nH]c1=O`, for which the “activity, negative = inhibition” value is -4.48% (inactive).

In the case of `Cc1nc(N=Nc2cc(S(=O)(=O)O)ccc2S(=O)(=O)O)c(COP(=O)(O)O)c(C=O)c1O`, the “activity, negative = inhibition” value is -31.8% (inactive).

Regarding `Cc1ccc(/C=N/NC(=O)CSc2nc3nc(C)cc(C)n3n2)cc1`, the “activity, negative = inhibition” value is -39.3% (inactive).

Regarding `O=C(O)[C@H]1CCCN(CCC=C(c2ccccc2)c2ccccc2)C1`, the “activity, negative = inhibition” value is 37% (inactive).

For the compound `N=c1sccn1CC(=O)Nc1cccc(Oc2ccccc2)c1`, the AC50 was 15.8 µM (active).

In the case of `Cc1cnc(CNc2cc(-c3ccc(C(=O)N(C)C)cc3)ncn2)cn1`, the “activity, negative = inhibition” value was 13.1% (inactive).

Turning to `CCOc1ccc(-n2c(SCC(=O)Nc3ccc4c(c3)OCCO4)nc3c(c2=O)SCC3)cc1`, the half-maximal activity concentration (AC50) was 2.82 µM (active).

`O=c1c(-c2cc(F)cc(F)c2)nc2cnc(N3CCOCC3)nc2n1-c1ccccc1`: the “activity, negative = inhibition” value is -8.88% (inactive).

Consider `CCc1sc(-c2c(C#N)c(N)nc3c2CCCCCC3)cc1[N+](=O)[O-]`, for which the AC50 was 3.98 µM (active).

In the case of `c1ccc(-c2nc(-c3cccs3)[nH]c2-c2ccccc2)cc1`, the AC50 is 6.31 µM (active).

For the compound `N[C@@H](Cc1cnc[nH]1)C(=O)O`, the “activity, negative = inhibition” value was 36.4% (inactive).

Turning to `CSc1nc(Cl)cc(N(CCO)CCO)n1`, the “activity, negative = inhibition” value was 31.7% (inactive).
